Composite z-score and z-score data for five compounds are collected here from PubChem BioAssay.

Assay [1] in a line: compounds binding Alexa647 anti-His antibody – biochemical, small-molecule microarray, 635 nm fluorescence, artefact control for SMM control protein annotation, primary screen (AID 1128).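 Note: score merges feature fluorescence with signal-to-noise for each printed compound spot.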 Particulars: higher = more signal.
In assay [2] the test system is Human papillomavirus type 1a E7 protein (residues 1-88). Kind of assay: HPV1a E7 small-molecule binders, primary screen, biochemical, small-molecule microarray, residues 1-88, 635 nm (AID 1129). To be noted: small-molecule microarray binding, fluorescence 635 nm; higher = more signal.
Assay [3] concerns the target Focal adhesion kinase 1 (Homo sapiens) (UniProt Q05397). Kind of assay: PTK2 protein binding on printed compound slides – biochemical, small-molecule microarray, 635/667 nm fluorescence, BSA, DTT, primary screen (AID 1130).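 Note: composite of spot emission at 667 nm and signal to noise over triplicate slides.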 To be noted: 635 nm fluorescence, higher = more signal.
Assay [4] concerns Fibrinogen (Alexa647-labelled). Nature of the assay: Alexa647-fibrinogen binding to printed small molecules – biochemical, small-molecule microarray, 635/667 nm fluorescence, artefact control for SMM control-protein annotation, profiling panel (AID 1131).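 Note: z-score merges 667 nm fluorescence with per-spot signal-to-noise over triplicate slides.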 Particulars: fibrinogen-A647 binding fluorescence, higher = more signal.
For assay [5], the target named is Follistatin (Homo sapiens) (UniProt P19883). Nature of the assay: FST protein binding to printed compounds – biochemical, small-molecule microarray, 635/667 nm fluorescence, primary screen (AID 1132). To be noted: 635 nm fluorescence, higher = more signal.
Chain of Follistatin (Homo sapiens) (P19883 whole entry, looked up): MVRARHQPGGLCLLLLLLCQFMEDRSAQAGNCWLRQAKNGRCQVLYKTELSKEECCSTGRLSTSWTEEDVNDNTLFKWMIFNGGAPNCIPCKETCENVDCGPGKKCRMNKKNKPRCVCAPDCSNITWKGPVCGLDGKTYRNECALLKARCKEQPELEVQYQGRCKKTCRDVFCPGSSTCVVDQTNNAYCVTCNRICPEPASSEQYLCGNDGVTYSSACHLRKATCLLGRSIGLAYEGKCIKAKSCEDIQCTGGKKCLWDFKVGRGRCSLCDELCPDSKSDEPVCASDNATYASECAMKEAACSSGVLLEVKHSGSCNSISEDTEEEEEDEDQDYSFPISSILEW
In assay [6] the target is Fibroblast growth factor 2 (Homo sapiens) (UniProt P09038). Kind of assay: basic fibroblast growth factor binding to printed compounds – biochemical, small-molecule microarray, 635/667 nm fluorescence, primary screen (AID 1133). Particulars: FGF2, fluorescence 635/667, higher = more signal.
Chain of Fibroblast growth factor 2 (Homo sapiens) (P09038 whole entry, looked up): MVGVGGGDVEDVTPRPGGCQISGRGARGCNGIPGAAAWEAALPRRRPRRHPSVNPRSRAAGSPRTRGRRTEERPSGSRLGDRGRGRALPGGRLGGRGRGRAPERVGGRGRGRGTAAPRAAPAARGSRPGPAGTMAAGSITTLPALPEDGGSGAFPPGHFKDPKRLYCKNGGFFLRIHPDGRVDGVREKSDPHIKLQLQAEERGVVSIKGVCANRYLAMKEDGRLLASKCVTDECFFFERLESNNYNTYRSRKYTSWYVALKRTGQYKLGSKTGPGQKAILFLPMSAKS
Assay [7] is described as follows: JC-1 mitochondrial potential readout, lung cancer cells – cell-based, A549, JC-1 fluorescence, basal, 24 h, 100 nL, profiling panel (AID 1138).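 Note: A549 lung adenocarcinoma cells under basal conditions with no added stimulus; test concentration not given here.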 To be noted: higher = more signal.
The subject of assay [8] is Lefty1. Nature of the assay: Lefty1 protein binding to printed compounds – biochemical, small-molecule microarray, 635/667 nm fluorescence, primary screen (AID 1139). To be noted: fluorescence 635/667, higher = more signal.
Assay [9] relates to wheat germ agglutinin (Triticum aestivum), Alexa647-labelled. Kind of assay: Alexa647-WGA lectin binding to printed small molecules – biochemical, small-molecule microarray, 635/667 nm fluorescence, artefact control for SMM control-protein annotation, profiling panel (AID 1140).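 Note: score merges 667 nm feature emission with signal to noise over triplicate slides.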 Particulars: WGA-A647 binding, 635 nm fluorescence, higher = more signal.
For assay [10], the target named is Luciferin 4-monooxygenase (Photinus pyralis) (UniProt P08659). Nature of the assay: inhibition of purified Photinus pyralis luciferase – biochemical, luminescence, purified enzyme, 2006 set, primary screen (AID 1141).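 Note: cell-free assay with purified firefly luciferase at 100 ng per well in PBS; test concentration not given here.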 To be noted: purified firefly luciferase, SteadyGlo luminescence, 30 min; higher = more signal, called active from +8 up or from −8 down.
Chain of Luciferin 4-monooxygenase (Photinus pyralis) (P08659 whole entry, looked up): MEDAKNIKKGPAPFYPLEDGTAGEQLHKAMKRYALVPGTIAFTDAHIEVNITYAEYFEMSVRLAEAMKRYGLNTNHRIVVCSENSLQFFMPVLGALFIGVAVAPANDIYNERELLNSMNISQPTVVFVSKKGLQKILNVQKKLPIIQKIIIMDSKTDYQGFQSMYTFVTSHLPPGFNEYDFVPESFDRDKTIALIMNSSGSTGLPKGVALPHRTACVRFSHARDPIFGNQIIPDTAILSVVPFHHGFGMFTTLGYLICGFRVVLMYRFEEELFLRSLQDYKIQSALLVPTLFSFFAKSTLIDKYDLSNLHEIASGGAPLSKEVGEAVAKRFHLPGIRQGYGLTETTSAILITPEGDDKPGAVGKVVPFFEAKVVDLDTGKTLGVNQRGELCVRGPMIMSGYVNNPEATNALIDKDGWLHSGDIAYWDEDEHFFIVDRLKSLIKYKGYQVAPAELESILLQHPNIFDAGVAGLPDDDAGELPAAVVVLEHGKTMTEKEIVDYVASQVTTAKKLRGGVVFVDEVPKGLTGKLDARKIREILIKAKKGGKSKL
Assay [11] concerns Wnt5a (protein binding on small-molecule microarray). Nature of the assay: small molecules binding Wnt5a protein – biophysical, small-molecule microarray, 635/667 nm fluorescence, primary screen (AID 1142).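 Note: fluorescence read at 667 nm with signal to noise per printed feature.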 Particulars: 635 nm fluorescence, higher = more signal.
The nature of assay [12]: ATP-based viability of Huh7 replicon cells – cell-based, CellTiter-Glo luminescence, basal, 48 h, cytotoxicity control for HCV replication inhibitor project, primary screen (AID 1143).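 Note: Huh7 hepatoma cells carrying a hepatitis C replication reporter with no stimulus; test concentration not given here.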 To be noted: higher = more signal, called active from +8 up or from −8 down. A general note: In antiviral work, replicon cells carry a viral genome segment that copies itself.
The nature of assay [13]: Pseudomonas biofilm growth suppression – PAO1 strain, BacTiter-Glo luminescence, LB-PBS, primary screen (AID 1144). Particulars: P. aeruginosa PAO1 biofilm, 12 h, higher = more signal.
Assay [14] can be described thus: basal CRE-LacZ reporter activity in PC12 – cell-based, unstimulated, primary screen (AID 1145). To be noted: no forskolin, luminescence, 4.5 h, higher = more signal, called active from +8 up or from −8 down.
A short description of assay [15]: forskolin-driven CRE-LacZ activity in PC12 – cell-based, CRE-LacZ reporter, forskolin-stimulated, primary screen (AID 1146).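 Note: PC12 cells with 6xCRE LacZ reporter stimulated by forskolin 10 µM; beta-galactosidase reporter signal reflecting CREB driven transcription.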 Particulars: luminescence, 4.5 h, higher = more signal, called active from +8 up or from −8 down.
Assay [16] has as its target Streptavidin (Streptomyces avidinii) (UniProt P22629). Nature of the assay: compounds binding control protein streptavidin – biophysical, small-molecule microarray, 635/667 nm fluorescence, artefact control for SMM compound annotation, primary screen (AID 1147).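 Note: signal reflects streptavidin binding to arrayed compounds as a control protein.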 Particulars: higher = more signal.
Assay [17] is described as follows: probe aInhba binding on compound microarray – biochemical, small-molecule microarray, 635/667 nm fluorescence, primary screen (AID 1148).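 Note: score merges 667nm spot fluorescence with signal-to-noise for antibody binding to printed compounds.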 To be noted: higher = more signal.
Assay [18] deals with Torsin-1A (Homo sapiens) (UniProt O14656). Nature of the assay: TOR1A wild-type binding on microarray – cell lysate, small-molecule microarray, lysate, 635/667 nm, primary screen (AID 1149). Particulars: COS7 hTOR1A-WT lysate, 635 nm fluorescence, higher = more signal.
Chain of Torsin-1A (Homo sapiens) (O14656 whole entry, looked up): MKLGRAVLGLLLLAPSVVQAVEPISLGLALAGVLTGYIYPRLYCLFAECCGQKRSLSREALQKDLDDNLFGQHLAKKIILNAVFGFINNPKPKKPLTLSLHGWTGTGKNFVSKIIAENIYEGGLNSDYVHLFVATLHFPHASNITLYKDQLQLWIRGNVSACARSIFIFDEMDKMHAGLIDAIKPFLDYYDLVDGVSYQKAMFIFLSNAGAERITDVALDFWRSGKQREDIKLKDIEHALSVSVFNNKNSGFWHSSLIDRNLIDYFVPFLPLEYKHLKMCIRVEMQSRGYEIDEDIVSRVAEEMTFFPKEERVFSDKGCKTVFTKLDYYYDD
Assay [19] shares this target. Kind of assay: torsin A mutant lysate binding on microarrays – cell lysate, small-molecule microarray, COS7 lysate, 635/667 nm fluorescence, primary screen (AID 1150).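 Note: score pools 667 nm emission and signal to noise measuring lysate protein binding.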 Particulars: COS7 hTOR1A mutant lysate, 635 nm fluorescence, higher = more signal.
Assay [20] has as its system Sonic hedgehog protein (Shh). Nature of the assay: Sonic hedgehog microarray binding compounds – biochemical, small-molecule microarray, 635/667 nm fluorescence, primary screen (AID 1151).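 Note: Shh protein binding to compounds spotted on small-molecule microarray slides; score combines spot fluorescence intensity with signal-to-noise across triplicate slides.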 Particulars: 635 nm fluorescence, higher = more signal.

Active and inactive are the calls of the source. Unless noted, the rule behind the calls is not given here.

Chain of Focal adhesion kinase 1 (Homo sapiens) (Q05397 whole entry, looked up): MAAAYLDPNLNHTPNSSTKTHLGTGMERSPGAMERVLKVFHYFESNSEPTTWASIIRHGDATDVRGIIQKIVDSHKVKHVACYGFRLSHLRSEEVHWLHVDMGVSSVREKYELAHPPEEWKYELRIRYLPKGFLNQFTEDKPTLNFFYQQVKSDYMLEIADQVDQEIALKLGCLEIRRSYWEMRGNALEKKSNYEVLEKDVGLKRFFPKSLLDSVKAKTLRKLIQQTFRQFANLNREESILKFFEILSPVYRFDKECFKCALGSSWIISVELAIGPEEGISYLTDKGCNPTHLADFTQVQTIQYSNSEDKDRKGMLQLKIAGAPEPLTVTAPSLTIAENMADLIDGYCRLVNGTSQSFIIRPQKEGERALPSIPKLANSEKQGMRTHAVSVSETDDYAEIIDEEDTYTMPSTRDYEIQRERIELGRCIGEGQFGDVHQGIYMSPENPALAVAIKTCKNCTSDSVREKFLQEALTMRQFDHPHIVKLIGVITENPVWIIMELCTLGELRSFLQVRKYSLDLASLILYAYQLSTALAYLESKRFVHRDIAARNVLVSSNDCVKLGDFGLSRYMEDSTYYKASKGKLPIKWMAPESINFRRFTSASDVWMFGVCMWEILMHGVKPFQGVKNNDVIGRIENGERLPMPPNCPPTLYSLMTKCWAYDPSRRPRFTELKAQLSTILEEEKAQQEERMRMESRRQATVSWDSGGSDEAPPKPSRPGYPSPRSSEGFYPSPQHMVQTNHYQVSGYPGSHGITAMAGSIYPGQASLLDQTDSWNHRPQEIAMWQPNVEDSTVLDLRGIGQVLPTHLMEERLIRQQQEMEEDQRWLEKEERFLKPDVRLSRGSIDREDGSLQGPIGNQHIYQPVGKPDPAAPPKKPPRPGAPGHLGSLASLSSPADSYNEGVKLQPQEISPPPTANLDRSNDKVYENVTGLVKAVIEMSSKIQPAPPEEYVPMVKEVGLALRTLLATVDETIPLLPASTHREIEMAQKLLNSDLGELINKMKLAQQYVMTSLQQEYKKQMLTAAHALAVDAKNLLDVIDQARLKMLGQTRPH
Chain of Streptavidin (Streptomyces avidinii) (P22629 whole entry, looked up): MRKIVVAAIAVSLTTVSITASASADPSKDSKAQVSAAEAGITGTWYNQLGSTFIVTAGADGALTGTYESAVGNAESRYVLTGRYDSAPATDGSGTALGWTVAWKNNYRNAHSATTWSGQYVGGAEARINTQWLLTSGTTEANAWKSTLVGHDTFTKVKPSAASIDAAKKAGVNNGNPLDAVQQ

As to `CC(C)CON=C1[C@H]2CCn3c(=O)n(-c4ccccc4)c(=O)n3[C@H]2[C@H](O)[C@@H]2O[C@H]12`, the composite z-score in assay [1] turned out to be 0.0684; in assay [2], 0.118; in assay [3], 0.164; in assay [4] it was 0.571; in assay [5], 0.504; in assay [6], 1.03. The composite z-score in assay [8] is 0.475; in assay [9], 0.201; in assay [11] it was 0.134; in assay [16], -0.142; in [17], -0.102; in [18] it was 0.235. Besides, the composite z-score in assay [19] came out at 0.189; in assay [20], 0.445. The z-score is -0.0655 in [7]; -0.408 (inactive) in [10]; 0.893 (inactive) in assay [12]; 0.291 (inactive) in assay [13]; 0.797 (inactive) in assay [14]; 0.148 (inactive) in assay [15].

Take `C#CCCCON=C1C[C@@H](O)[C@@H](O)[C@@H]2[C@@H]3C(=O)N(CCC(=O)OCC)C(=O)[C@@H]3CC[C@@H]12`: the composite z-score in assay [1] was -0.264; in [2], -0.0592; in assay [3], 0.934; in assay [4], 0.211; in assay [5], -1.11; in assay [6] it was -0.823. Moreover, the composite z-score in assay [8] was -0.655; in [9] it was 0.662; in [11], 0.109; in assay [16] it was 0.842; in [17], 0.027; in assay [18], -0.343. Moreover, the composite z-score in assay [19] is 0.612; in [20], -0.948. Moreover, the z-score is -0.139 in assay [7]; 0.224 (inactive) in assay [10]; 0.402 (inactive) in [12]; -0.262 (inactive) in assay [13]; 1.15 (inactive) in [14]; -0.0962 (inactive) in [15].

Regarding `CCCC[C@H]1OB(O)C[C@H]2C1=C(C)C[C@H]1C(=O)N(C)C(=O)[C@H]12`, the composite z-score in [1] was -0.0755; in assay [2] it was 0.739; in assay [3], 0.248; in assay [4] it was 0.615; in assay [5] it was 0.931; in [6], 1.31. In addition, the composite z-score in [8] is 0.794; in assay [9], 0.556; in assay [11] it was 0.224; in [16] it was -0.174; in assay [17] it was -0.0221; in assay [18], 0.697. The composite z-score in assay [19] is -0.102; in [20] it was 0.948. Besides, the z-score in assay [7] is 0.445; in assay [10] it was -0.769 (inactive); in assay [12] it was 0.0813 (inactive); in [13], -0.0729 (inactive); in assay [14] it was -0.237 (inactive); in assay [15], 1.23 (inactive).

Regarding `CCOC(=O)CCN1C(=O)[C@H]2[C@H]3[C@H](O)[C@H](O)CC(=O)[C@H]3CC[C@H]2C1=O`, the composite z-score in [1] is 0.683; in assay [2] it was 0.676; in [3], -0.186; in assay [4] it was 0.29; in assay [5] it was 0.369; in assay [6], 0.364. Also, the composite z-score was 0.413 in [8]; 0.125 in assay [9]; 0.0032 in [11]; 0.275 in assay [16]; -0.183 in assay [17]; 0.269 in assay [18]. The composite z-score in assay [19] is 0.326; in [20] it was 0.693. Further, the z-score is -0.648 in assay [7]; 0.524 (inactive) in assay [10]; -3.04 (inactive) in assay [12]; -0.829 (inactive) in [13]; 0.429 (inactive) in assay [14]; -0.236 (inactive) in assay [15].

On to `O=C1NC(=O)C2C1C=CC(C(O)Cc1ccccc1)N2Nc1ccccn1` (stereo not given), for which the composite z-score was 0.596 in assay [1]; 0.45 in assay [2]; 0.116 in [3]; 0.353 in assay [4]; 0.194 in assay [5]; 0.512 in assay [6]. In addition, the composite z-score is -0.174 in assay [8]; 0.639 in assay [9]; 0.0926 in assay [11]; 0.125 in [16]; -0.0039 in assay [17]; 0.638 in [18]. Further, the composite z-score in [19] came to 0.933; in assay [20] it was 0.141. In addition, the z-score is 1.78 in assay [7]; -0.523 (inactive) in [10]; -0.151 (inactive) in assay [12]; -0.314 (inactive) in assay [13]; 0.0603 (inactive) in assay [14]; 0.589 (inactive) in [15].
